PMC7862700, “An all-to-all approach to the identification of sequence-specific readers for epigenetic DNA modifications on cytosine”

How the values were obtained:
Test in all cases: DAPPL (digital affinity profiling via proximity ligation, sequencing); 10 mM Tris-HCl pH 7.5, 50 mM NaCl, 1 mM DTT, 4% glycerol, room temperature, 30 min; GST-TFs on glutathione beads, 16-mer random dsDNA library, 0.1% formaldehyde crosslink after washing; high values mean tight binding
Details in all cases: protein: recombinant; tags: N-terminal GST; dsDNA, one strand shown
[1] = molecular target: T1, FLI1 (Homo sapiens, UniProt Q01543 1-452)
T1 sequence: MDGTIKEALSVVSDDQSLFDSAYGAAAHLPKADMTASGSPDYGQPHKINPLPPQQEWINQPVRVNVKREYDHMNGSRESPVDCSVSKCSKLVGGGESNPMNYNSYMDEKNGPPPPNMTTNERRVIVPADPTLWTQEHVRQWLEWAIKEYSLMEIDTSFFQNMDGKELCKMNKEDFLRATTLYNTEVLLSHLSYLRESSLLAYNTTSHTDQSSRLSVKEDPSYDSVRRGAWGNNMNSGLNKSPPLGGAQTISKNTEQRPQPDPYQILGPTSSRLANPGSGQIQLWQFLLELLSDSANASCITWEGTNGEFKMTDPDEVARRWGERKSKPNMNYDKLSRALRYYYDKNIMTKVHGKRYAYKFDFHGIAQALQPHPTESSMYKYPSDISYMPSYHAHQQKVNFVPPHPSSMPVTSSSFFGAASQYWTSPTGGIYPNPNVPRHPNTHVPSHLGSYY
Procedure, shortened: (§1)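 GST fusions of human transcription factors were expressed in yeast and captured with glutathione beads. Once given DNA barcodes and pooled alongside a tag-only sample, they were incubated for 30 min at room temperature with 200 nmole of a random double-stranded 16-mer DNA library in Tris/NaCl/DTT/glycerol buffer, then washed, crosslinked (0.1% formaldehyde), proximity-ligated, PCR-amplified and sequenced on an Illumina NextSeq500. The binding signal of each hexamer is its read frequency for a factor divided by its frequency for the tag-only sample.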

[2] = molecular target: T2, ERG (Homo sapiens, UniProt P11308 1-479)
T2 sequence: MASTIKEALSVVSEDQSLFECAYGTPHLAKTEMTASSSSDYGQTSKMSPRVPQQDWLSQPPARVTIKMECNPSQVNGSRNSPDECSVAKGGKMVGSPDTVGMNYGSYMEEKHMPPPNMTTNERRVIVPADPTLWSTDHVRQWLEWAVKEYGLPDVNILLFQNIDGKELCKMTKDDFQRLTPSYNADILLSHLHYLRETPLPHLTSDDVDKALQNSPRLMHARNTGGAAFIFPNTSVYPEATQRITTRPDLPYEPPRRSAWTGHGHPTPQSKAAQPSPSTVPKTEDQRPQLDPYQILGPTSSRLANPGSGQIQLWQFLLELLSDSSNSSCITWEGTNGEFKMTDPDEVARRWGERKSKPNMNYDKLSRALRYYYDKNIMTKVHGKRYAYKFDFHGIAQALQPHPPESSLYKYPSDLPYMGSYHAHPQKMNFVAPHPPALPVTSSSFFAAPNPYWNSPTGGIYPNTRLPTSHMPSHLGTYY
Procedure, shortened: as §1

[3] = molecular target: T3, EHF (Homo sapiens, UniProt Q9NZC4 1-300)
T3 sequence: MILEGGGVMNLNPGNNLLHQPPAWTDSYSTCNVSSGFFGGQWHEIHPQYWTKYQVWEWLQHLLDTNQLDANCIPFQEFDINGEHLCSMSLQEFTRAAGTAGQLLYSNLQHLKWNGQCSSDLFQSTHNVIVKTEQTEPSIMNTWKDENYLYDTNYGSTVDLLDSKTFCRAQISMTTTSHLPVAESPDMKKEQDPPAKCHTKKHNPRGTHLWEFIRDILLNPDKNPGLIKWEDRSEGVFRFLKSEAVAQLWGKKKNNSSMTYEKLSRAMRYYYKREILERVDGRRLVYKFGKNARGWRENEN
Procedure, shortened: as §1

[4] = molecular target: SPI1 (Homo sapiens, UniProt P17947 1-270)
Procedure, shortened: as §1

[5] = molecular target: SPIB (Homo sapiens, UniProt Q01892 1-262)
Procedure, shortened: as §1

[6] = molecular target: T4, ELK3 (Homo sapiens, UniProt P41970 1-407)
T4 sequence: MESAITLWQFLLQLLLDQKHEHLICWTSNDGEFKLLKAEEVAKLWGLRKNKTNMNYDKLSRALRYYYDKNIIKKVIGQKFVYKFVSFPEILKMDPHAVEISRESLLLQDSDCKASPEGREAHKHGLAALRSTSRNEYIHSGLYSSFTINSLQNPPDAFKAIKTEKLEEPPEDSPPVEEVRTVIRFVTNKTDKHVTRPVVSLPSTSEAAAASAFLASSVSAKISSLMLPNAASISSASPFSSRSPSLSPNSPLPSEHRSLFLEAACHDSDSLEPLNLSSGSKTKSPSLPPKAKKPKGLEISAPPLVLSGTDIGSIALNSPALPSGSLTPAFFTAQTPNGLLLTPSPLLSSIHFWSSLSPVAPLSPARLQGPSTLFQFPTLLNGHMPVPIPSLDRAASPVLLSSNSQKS
Procedure, shortened: as §1

[7] = molecular target: ETV5 (Homo sapiens, UniProt P41161 1-510)
Procedure, shortened: as §1

[8] = molecular target: T5, SPIC (Homo sapiens, UniProt Q8N5J4 1-248)
T5 sequence: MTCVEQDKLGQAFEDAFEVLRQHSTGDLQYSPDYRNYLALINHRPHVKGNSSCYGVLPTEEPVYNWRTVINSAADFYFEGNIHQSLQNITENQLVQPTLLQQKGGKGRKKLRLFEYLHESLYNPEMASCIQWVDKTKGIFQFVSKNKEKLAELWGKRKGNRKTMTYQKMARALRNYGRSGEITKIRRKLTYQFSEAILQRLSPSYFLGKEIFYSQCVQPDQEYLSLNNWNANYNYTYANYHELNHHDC
Procedure, shortened: as §1

[9] = molecular target: T6, ERF (Homo sapiens, UniProt P50548 1-548)
T6 sequence: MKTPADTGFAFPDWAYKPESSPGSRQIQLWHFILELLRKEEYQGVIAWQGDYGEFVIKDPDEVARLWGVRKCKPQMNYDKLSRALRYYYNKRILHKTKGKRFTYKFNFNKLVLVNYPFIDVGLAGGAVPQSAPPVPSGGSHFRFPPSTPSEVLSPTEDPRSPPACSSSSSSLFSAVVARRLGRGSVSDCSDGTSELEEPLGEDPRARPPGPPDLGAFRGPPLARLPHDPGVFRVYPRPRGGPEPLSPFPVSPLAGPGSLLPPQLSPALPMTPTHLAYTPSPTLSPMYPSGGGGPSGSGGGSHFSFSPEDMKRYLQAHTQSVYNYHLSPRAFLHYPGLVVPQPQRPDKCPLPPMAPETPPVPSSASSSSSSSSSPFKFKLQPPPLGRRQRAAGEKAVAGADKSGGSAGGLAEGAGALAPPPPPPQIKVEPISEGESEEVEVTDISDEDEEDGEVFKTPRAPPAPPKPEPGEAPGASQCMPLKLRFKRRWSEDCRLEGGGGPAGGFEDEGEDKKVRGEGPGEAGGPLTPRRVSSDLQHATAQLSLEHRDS
Procedure, shortened: as §1

[10] = molecular target: T7, ELF5 (Homo sapiens, UniProt Q9UKW6-2 1-255)
T7 sequence: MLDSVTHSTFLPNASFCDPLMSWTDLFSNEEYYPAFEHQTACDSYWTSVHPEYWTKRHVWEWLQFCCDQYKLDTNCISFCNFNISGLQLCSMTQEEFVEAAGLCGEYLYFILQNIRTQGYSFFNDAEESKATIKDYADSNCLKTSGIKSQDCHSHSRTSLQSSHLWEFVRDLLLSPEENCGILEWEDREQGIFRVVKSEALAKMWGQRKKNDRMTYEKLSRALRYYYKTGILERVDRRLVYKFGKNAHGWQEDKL
Procedure, shortened: as §1

[11] = molecular target: T8, ETV3 (Homo sapiens, UniProt P41162-2 1-143)
T8 sequence: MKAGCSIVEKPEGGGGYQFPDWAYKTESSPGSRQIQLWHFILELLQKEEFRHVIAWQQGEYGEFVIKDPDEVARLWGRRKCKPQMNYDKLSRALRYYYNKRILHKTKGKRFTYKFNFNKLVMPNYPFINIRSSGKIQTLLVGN
Procedure, shortened: as §1

[12] = molecular target: ETV6 (Homo sapiens, UniProt P41212 1-452)
Procedure, shortened: as §1

[13] = molecular target: T9, ELK1 (Homo sapiens, UniProt P19419 1-428)
T9 sequence: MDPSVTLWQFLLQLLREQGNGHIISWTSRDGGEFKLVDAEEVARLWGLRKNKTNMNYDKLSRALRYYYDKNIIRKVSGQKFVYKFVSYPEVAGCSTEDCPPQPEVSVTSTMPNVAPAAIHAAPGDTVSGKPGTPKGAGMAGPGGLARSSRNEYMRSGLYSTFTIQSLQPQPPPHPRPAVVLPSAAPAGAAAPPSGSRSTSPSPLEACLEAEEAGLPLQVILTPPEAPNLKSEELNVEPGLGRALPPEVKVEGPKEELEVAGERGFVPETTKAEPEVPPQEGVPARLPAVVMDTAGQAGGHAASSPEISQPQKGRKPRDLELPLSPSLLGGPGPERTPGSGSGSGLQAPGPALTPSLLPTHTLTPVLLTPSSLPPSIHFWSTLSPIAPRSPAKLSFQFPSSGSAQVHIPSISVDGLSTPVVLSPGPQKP
Procedure, shortened: as §1

[14] = molecular target: ELF1 (Homo sapiens, UniProt P32519 1-619)
Procedure, shortened: as §1

[15] = molecular target: ETV1 (Homo sapiens, UniProt P50549 1-477)
Procedure, shortened: as §1

Sequence of ETV5 (P41161 whole entry): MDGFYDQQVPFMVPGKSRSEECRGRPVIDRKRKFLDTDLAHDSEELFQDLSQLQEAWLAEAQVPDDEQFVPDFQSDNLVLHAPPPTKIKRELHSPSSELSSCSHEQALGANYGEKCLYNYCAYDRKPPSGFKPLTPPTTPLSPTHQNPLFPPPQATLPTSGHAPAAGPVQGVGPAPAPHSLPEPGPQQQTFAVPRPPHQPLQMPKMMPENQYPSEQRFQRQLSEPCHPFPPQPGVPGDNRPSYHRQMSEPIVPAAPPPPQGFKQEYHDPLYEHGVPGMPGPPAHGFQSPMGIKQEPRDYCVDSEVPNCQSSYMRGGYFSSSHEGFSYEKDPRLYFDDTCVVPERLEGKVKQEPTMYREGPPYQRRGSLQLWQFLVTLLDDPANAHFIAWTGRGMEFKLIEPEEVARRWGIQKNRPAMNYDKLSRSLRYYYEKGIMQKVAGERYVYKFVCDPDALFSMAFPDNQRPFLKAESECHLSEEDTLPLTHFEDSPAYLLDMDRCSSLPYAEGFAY
Sequence of SPIB (Q01892 whole entry): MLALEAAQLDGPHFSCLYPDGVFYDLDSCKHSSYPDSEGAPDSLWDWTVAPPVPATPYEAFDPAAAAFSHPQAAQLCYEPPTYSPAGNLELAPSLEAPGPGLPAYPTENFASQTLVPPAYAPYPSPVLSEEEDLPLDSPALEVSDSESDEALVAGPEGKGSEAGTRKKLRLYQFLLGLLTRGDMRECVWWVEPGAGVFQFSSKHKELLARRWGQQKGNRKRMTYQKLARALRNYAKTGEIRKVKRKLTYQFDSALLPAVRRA
Sequence of ETV6 (P41212 whole entry): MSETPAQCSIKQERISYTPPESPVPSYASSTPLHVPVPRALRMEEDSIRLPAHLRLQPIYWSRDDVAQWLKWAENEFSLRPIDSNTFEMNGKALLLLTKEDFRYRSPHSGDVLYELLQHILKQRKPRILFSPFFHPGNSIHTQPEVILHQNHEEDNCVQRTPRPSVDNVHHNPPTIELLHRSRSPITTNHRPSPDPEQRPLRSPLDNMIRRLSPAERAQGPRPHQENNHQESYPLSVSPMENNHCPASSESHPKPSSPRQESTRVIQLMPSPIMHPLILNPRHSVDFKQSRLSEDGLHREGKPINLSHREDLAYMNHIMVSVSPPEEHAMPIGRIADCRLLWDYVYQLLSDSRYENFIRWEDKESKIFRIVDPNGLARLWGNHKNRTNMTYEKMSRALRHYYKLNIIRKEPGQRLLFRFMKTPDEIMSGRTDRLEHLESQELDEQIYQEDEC
Sequence of ETV1 (P50549 whole entry): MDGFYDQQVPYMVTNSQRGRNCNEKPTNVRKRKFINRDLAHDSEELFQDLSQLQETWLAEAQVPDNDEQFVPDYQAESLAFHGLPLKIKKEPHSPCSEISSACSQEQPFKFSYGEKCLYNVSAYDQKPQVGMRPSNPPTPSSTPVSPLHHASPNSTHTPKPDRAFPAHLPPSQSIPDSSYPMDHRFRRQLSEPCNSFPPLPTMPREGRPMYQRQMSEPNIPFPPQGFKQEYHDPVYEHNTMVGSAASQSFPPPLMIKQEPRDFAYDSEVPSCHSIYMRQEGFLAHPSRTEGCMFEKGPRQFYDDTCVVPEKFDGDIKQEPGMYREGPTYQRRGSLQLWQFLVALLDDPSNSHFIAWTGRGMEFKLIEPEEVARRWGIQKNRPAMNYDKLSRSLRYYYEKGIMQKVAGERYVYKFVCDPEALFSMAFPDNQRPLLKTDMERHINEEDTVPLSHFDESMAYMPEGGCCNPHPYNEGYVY
Sequence of ELF1 (P32519 whole entry): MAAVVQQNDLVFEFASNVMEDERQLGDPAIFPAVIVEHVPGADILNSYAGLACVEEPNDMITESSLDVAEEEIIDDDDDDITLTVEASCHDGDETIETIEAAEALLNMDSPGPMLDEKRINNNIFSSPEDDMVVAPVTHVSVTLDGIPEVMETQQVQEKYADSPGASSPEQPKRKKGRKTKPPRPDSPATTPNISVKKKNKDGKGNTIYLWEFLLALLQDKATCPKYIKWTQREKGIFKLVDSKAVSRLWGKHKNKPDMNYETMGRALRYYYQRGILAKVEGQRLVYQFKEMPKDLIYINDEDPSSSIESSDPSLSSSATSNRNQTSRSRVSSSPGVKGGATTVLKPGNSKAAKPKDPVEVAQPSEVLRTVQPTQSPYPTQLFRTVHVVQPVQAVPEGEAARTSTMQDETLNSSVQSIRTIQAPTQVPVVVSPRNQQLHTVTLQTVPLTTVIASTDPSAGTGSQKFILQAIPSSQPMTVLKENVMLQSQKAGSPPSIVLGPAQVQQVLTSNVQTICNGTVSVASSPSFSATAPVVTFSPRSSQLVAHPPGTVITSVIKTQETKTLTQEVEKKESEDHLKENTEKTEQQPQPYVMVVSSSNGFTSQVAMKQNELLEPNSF

Sequence	binding signal [1]	binding signal [2]	binding signal [3]	binding signal [4]	binding signal [5]	binding signal [6]	binding signal [7]	binding signal [8]	binding signal [9]	binding signal [10]	binding signal [11]	binding signal [12]	binding signal [13]	binding signal [14]	binding signal [15]
AGTAAC	1.02 fold enrichment (6-mer frequency, TF over GST control)	1.02 fold enrichment (6-mer frequency, TF over GST control)	1 fold enrichment (6-mer frequency, TF over GST control)	1.07 fold enrichment (6-mer frequency, TF over GST control)	1 fold enrichment (6-mer frequency, TF over GST control)	1.01 fold enrichment (6-mer frequency, TF over GST control)	1.03 fold enrichment (6-mer frequency, TF over GST control)	1.07 fold enrichment (6-mer frequency, TF over GST control)	1.01 fold enrichment (6-mer frequency, TF over GST control)	1.09 fold enrichment (6-mer frequency, TF over GST control)	1.09 fold enrichment (6-mer frequency, TF over GST control)	1.09 fold enrichment (6-mer frequency, TF over GST control)	–	–	–
ACGGTT	1.07 fold enrichment (6-mer frequency, TF over GST control)	–	1.04 fold enrichment (6-mer frequency, TF over GST control)	1.02 fold enrichment (6-mer frequency, TF over GST control)	1.02 fold enrichment (6-mer frequency, TF over GST control)	–	1 fold enrichment (6-mer frequency, TF over GST control)	1.04 fold enrichment (6-mer frequency, TF over GST control)	–	1.05 fold enrichment (6-mer frequency, TF over GST control)	–	1.01 fold enrichment (6-mer frequency, TF over GST control)	1.02 fold enrichment (6-mer frequency, TF over GST control)	1.03 fold enrichment (6-mer frequency, TF over GST control)	1.08 fold enrichment (6-mer frequency, TF over GST control)
